Experimental data taken from PubChem BioAssay (NCATS).
“And” between values parts separate entries of the source, which are not always exact repeats. Identical values can stand only once. Inconclusive results are not listed. Entries that show only a call come without a potency. The source made the active and inactive calls. Unless noted, the call rests on the fitted dose curve; in most records, active means well fitted curve in the direction sought with a large enough effect; inconclusive means small, poorly fitted or top-dose-only effect, or another doubt; inactive means no such curve, though single readings can be large; an effect the other way counts as inactive or inconclusive.

Experiments:
[1] = qHTS to identify inhibitors of the type 1 interferon - major histocompatibility complex class I in skeletal muscle: primary screen against the NCATS Mechanism Interrogation Plate v5.0 (MIPE) Libary (AID 1347411); further: nearly all actives have a fitted effect of over 65% in size; further: potency means the concentration at half of the fitted maximal effect
In short: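 Cells were genome-edited human myoblasts carrying a HiBit tag on endogenous HLA-B. They were treated with IFN-beta (4.0 ng/ml) and titrated compounds (top 46 uM) for 24 hrs before lytic HiBiT detection.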

[2] = molecular target: Calcium and integrin-binding protein 1 (Homo sapiens) (UniProt Q99828); assay: Primary qHTS for Identification of Calcium Integrin Binding Protein 1 (CIB1) Competitor (AID 1508620);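 further: GST tagged CIB1 binding a fluorescein labelled alphaIIb integrin peptide tracer; top concentration of the series differs between compounds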
Calcium and integrin-binding protein 1 (Homo sapiens), sequence (Q99828 whole entry, looked up): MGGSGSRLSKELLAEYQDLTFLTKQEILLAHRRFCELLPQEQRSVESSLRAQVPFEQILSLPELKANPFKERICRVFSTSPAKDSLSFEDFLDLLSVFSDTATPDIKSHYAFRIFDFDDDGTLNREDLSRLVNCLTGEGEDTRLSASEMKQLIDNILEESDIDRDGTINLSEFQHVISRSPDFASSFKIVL
In short: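 CIB1-GST (1 uM final) and compound incubated 15 min at room temperature before adding FITC-alphaIIb peptide tracer (100 nM final). Competition for binding read by fluorescence polarization (ex 480, em 540) after another 15 min at room temperature.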

[3] = Primary qHTS for small molecule stabilizers of the endoplasmic reticulum resident proteome: Secreted ER Calcium Modulated Protein (SERCaMP) assay (AID 1508630)
In short: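 GLuc-SERCaMP-expressing SH-SY5Y cells, pretreated 16 h with compound, are challenged with thapsigargin to empty ER calcium stores; after 4 h, coelenterazine is added directly to the medium and luminescence is imaged.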

[4] = molecular target: Cytochrome P450 2D6 (Homo sapiens) (UniProt P10635); assay: Cytochrome P450 family 2 subfamily D member 6 (CYP2D6) small molecule antagonists: luciferase biochemical (cell-free) qHTS assay (AID 1645840; active means well fitted curve in the direction sought with a large enough effect in the repeat runs; an effect the other way counts as inactive or inconclusive; further: nearly all actives have a fitted effect of over 55% in size; further: potency means the concentration at half of the fitted maximal effect)
Cytochrome P450 2D6 (Homo sapiens), sequence (P10635 whole entry, looked up): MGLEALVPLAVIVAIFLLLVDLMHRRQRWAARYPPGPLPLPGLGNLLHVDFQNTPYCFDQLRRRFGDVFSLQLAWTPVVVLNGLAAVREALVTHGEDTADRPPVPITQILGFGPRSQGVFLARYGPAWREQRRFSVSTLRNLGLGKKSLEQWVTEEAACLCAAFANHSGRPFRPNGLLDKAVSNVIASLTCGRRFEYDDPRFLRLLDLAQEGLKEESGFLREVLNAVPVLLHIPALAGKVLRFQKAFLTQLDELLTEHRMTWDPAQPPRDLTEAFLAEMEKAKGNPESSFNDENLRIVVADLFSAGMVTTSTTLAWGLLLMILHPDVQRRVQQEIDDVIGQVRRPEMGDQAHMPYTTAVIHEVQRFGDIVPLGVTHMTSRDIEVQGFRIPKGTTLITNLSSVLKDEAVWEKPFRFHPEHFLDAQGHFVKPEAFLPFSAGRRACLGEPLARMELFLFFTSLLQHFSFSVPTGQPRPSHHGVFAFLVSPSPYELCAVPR
In short: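 P450-Glo luminescent screen: recombinant CYP2D6 enzyme–proluciferin substrate mix preincubated with compound 10 min at room temperature, then NADPH regeneration added for 1 h at room temperature. Detection reagent added for 20 min; luciferin light read as relative luminescence units.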

[5] = molecular target: Cytochrome P450 3A4 (Homo sapiens) (UniProt P08684); assay: Cytochrome P450 family 3 subfamily A member 4 (CYP3A4) small molecule antagonists: luciferase qHTS assay (AID 1645841; active means well fitted curve in the direction sought with a large enough effect in the repeat runs; an effect the other way counts as inactive or inconclusive; further: nearly all actives have a fitted effect of over 45% in size; further: potency means the concentration at half of the fitted maximal effect)
Cytochrome P450 3A4 (Homo sapiens), sequence (P08684 whole entry, looked up): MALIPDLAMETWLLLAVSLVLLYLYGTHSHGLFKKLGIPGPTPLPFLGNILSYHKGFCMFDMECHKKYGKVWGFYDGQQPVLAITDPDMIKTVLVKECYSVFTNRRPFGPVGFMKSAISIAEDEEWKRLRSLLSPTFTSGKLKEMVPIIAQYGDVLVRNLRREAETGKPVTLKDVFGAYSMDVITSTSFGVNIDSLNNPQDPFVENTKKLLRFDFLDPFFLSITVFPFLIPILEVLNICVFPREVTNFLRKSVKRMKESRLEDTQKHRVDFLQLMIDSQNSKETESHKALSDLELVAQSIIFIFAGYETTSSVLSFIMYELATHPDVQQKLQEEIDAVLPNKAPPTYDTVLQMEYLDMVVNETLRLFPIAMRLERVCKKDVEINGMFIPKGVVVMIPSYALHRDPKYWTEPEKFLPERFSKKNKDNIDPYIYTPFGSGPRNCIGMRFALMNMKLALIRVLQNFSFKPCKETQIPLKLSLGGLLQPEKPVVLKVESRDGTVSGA
In short: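 Luminescent CYP3A4 activity readout: compounds plus enzyme-substrate mix 10 min at room temperature, reaction started with NADPH regenerating system for 1 h, stopped with detection reagent, read after 20 min. Ketoconazole served as control.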

[6] = molecular target: Cytochrome P450 2C9 (Homo sapiens) (UniProt P11712); assay: Cytochrome P450 family 2 subfamily C member 9 (CYP2C9) small molecule antagonists: luciferase biochemical (cell-free) qHTS assay (AID 1645842; active means well fitted curve in the direction sought with a large enough effect in the repeat runs; an effect the other way counts as inactive or inconclusive; further: nearly all actives have a fitted effect of over 55% in size; further: potency means the concentration at half of the fitted maximal effect)
Cytochrome P450 2C9 (Homo sapiens), sequence (P11712 whole entry, looked up): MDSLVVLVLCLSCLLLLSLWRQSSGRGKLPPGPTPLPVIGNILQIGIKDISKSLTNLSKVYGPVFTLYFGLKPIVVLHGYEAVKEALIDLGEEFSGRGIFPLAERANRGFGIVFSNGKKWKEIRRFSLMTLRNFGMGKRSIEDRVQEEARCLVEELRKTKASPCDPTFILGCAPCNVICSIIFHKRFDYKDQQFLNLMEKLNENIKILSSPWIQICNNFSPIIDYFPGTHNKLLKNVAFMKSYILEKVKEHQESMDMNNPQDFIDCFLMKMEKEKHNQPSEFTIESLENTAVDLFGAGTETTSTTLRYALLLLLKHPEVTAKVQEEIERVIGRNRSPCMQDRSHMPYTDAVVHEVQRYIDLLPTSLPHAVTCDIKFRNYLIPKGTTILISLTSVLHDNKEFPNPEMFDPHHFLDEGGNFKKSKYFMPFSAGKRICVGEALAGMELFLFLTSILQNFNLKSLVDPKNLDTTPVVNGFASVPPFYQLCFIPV
In short: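 Luminescence, after 20 min with luciferin detection reagent, reflected CYP2C9 turnover during a 1 h NADPH-driven reaction at 37C. Enzyme-substrate mix contained 0.4% bovine serum albumin and was preincubated with compound 10 min at room temperature.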

[7] = Primary qHTS for inhibitors of nuclear receptor binding SET domain protein 2 (NSD2) in an isogenic RCH-ACV NSD2 p.E1099K mutant (9B) (AID 1645876); further: nearly all actives have a fitted effect of over 70% in size; further: potency means the concentration at half of the fitted maximal effect
[8] = Primary qHTS for inhibitors of nuclear receptor binding SET domain protein 2 (NSD2) in an RCH-ACV wild type WT cells (2C) (AID 1645877); further: nearly all actives have a fitted effect of over 70% in size; further: potency means the concentration at half of the fitted maximal effect
[9] = molecular target: Calcium and integrin-binding protein 1 (Homo sapiens) (UniProt Q99828); assay: Confirmatory qHTS for Identification of Calcium Integrin Binding Protein 1 (CIB1) Competitor (AID 1508617); further: nearly all actives have a fitted effect of over 65% in size
In short: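 FP competition: CIB1-GST (1 uM final) in 5 mM HEPES pH 7.4, 125 mM NaCl, 5 mM CaCl2, 0.01% Tween20 preincubated 15 min RT with compounds (up to 114 uM), then FITC-alphaIIb peptide (100 nM), 15 min RT; Ex 480/Em 540.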

[10] = qHTS to identify inhibitors of the type 1 interferon - major histocompatibility complex class I in skeletal muscle: primary screen against the NCATS Pharmaceutical Collection (AID 1347407);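 further: luminescence of HiBiT knocked into endogenous HLA-B as interferon-induced MHC class I level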
In short: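 Compounds […] were added to CRISPR-engineered HLA-B-HiBiT C25cl48 human myoblasts with 4.0 ng/ml IFN-beta. After 24 hrs at 37 C, cells were lysed and HiBiT luminescence measured.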

[11] = molecular target: Protein phosphatase 1D (Homo sapiens) (UniProt O15297); assay: RapidFire Mass Spectrometry qHTS Assay for Modulators of WT P53-Induced Phosphatase 1 (WIP1) (AID 1347424);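 further: amount of dephosphorylated VEPPL-S-QETFS peptide product formed by WIP1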; further: potency means the concentration at half of the fitted maximal effect
Protein phosphatase 1D (Homo sapiens), sequence (O15297 whole entry, looked up): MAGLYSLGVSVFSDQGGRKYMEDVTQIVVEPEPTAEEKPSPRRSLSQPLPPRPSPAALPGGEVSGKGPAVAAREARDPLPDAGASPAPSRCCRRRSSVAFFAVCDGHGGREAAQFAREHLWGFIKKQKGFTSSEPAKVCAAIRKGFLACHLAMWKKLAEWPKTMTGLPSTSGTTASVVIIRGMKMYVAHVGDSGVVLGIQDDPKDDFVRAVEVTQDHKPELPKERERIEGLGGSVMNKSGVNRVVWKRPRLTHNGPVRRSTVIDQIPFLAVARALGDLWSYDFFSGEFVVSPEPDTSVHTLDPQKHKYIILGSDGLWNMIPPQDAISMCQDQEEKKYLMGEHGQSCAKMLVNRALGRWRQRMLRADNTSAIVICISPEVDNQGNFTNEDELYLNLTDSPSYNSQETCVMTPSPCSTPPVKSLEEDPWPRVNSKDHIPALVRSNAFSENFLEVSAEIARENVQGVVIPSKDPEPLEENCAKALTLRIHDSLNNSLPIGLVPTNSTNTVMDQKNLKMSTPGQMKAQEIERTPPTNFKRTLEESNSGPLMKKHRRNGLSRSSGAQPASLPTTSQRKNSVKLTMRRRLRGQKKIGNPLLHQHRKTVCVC
In short: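 10 nM WIP1 + cpd, 1 h RT; + 2 uM VEPPL-pS-QETFS, 5 min RT; stop 0.5% formic acid; labelled product standard 1 uM; RapidFire MS. Buffer 50 mM Tris pH 7.5, 30 mM MgCl2, 1 mM TCEP.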

[12] = molecular target: Protein phosphatase 1D (Homo sapiens) (UniProt O15297); assay: Rhodamine-PBP qHTS Assay for Modulators of WT P53-Induced Phosphatase 1 (WIP1) (AID 1347425)
In short: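 WIP1 (5 nM final) was preincubated with compound for 1 hour at room temperature. It then dephosphorylated 10 uM VEPPL-pS-QETFS peptide in Tris-HCl pH 7.5 with 30 mM MgCl2. Released Pi was detected by 10 uM Rh-PBP fluorescence (ex 525/em 598 nm) read at 1-min intervals for 11 min, as delta f1 - f0.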

[13] = Primary qHTS for inhibitors of La Crosse Virus (LACV) - induced cell death in SH-SY5Y cells (AID 1508616);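 further: top concentration of the series differs between compounds; higher means more rescue of cells from virus-induced death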
In short: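 Readout was luminescence from ATPLite 1step added after a 6-day LACV infection (0.01 MOI) of SH-SY5Y cells that had received pin-transferred compound 24 hr after seeding.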

[14] = A High-Content qHTS Against Drug Library for the Identification of Small Molecules that Inhibit DYT1 Early Onset Primary Dystonia-Associated Cell Pathology (AID 1645839; calls by dose curve)
In short: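 In this high-content image screen, delE TorsinA mislocalization in inducible Flp-In 293 cells is scored as %pathology, with cell count serving as the counterscreen. Compound exposure lasts 48 h under tetracycline induction in reduced-serum medium.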

[15] = molecular target: Catechol O-methyltransferase (Homo sapiens) (UniProt P21964); assay: Confirmatory Screen for Target Class Profiling of Small Molecule Inhibitors of Methyltransferases (AID 1745852); details: MTase-Glo luminescence, SAH detection, recombinant enzyme; measured here: COMT max response; stronger effect = lower value
Catechol O-methyltransferase (Homo sapiens), sequence (P21964 whole entry, looked up): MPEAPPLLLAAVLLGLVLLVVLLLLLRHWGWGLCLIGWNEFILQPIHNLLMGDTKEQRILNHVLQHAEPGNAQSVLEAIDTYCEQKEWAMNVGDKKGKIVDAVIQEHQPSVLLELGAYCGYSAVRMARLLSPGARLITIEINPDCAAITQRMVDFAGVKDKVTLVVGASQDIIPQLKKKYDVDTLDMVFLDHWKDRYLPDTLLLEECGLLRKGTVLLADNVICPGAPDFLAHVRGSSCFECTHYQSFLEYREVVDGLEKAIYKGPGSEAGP

[16] = molecular target: Guanidinoacetate N-methyltransferase (Homo sapiens) (UniProt Q14353); assay: as above; details: activity change, negative = inhibition: at 57.3 µM (top of the series)

With `COC[C@H](NC(=O)c1cnc(C)s1)C(=O)N[C@@H](COC)C(=O)N[C@@H](Cc1ccccc1)C(=O)[C@@]1(C)CO1` the Potency [1] was 0.0523 µM (active), the Potency [2] was “inactive” and the outcome [3] was “inactive”. The Potency [4] was “inactive”, the Potency [5] was 10.7 µM (active) and the Potency [6] was “inactive”. The Potency [7] was 0.132 µM (active) and the Potency [8] was 0.0833 µM (active).

In the case of `CC(C)Oc1ccc(C(=O)N[C@H](CNC(=O)CN(C)C)Cc2ccc(-c3cn4cccc([C@H](C)O)c4n3)cc2)cc1Cl`, the Potency [1] is reported as “inactive”, the Potency [2] is reported as “inactive” and the outcome [3] is reported as “inactive”. For the same compound, the Potency [4] was 5.35 µM (active), the Potency [6] was 10.7 µM (active) and the Potency [7] was 0.059 µM (active). The Potency [8] was 0.059 µM (active).

With `O=C1c2cccc(O)c2C(=O)c2c(O)cc(CO)cc21` the Potency [1] was “inactive”, the Potency [9] was “inactive” and the outcome [3] was “inactive”. For the same compound, the Potency [7] was “inactive” and the Potency [8] was “inactive”.

In the case of `O=C1NC(O)CCN1[C@@H]1O[C@H](CO)[C@H](O)[C@H]1O` (some centres not stated), the Potency [1] is reported as “inactive”, the Potency [2] is reported as “inactive” and the outcome [3] is reported as “inactive”. For the same compound, the Potency [4] was “inactive”, the Potency [5] was “inactive” and the Potency [6] was “inactive”. The Potency [7] was “inactive” and the Potency [8] was “inactive”.

In the case of `CC1(C)O[C@@H]2C[C@H]3[C@@H]4CCC5=CC(=O)C=C[C@]5(C)[C@@H]4[C@@H](O)C[C@]3(C)[C@]2(C(=O)CO)O1`, the outcome [10] is reported as “inactive”, the Potency [11] is reported as “inactive” and the outcome [12] is reported as “inactive”. The outcome [13] was “inactive”, the Potency [2] was “inactive” and the outcome [3] was “inactive”. The outcome [14] was “inactive”, the Potency [4] was “inactive” and the Potency [7] was “inactive”.

For `Cc1cnc(Nc2ccc(CN3CCOCC3)cc2)nc1Nc1cccc(S(=O)(=O)NC(C)(C)C)c1`, the Potency [1] was 2.94 µM (active), the Potency [2] was “inactive” and the outcome [3] was “inactive”. The Potency [4] was 9.52 µM (active), the Potency [6] was 1.34 µM (active) and the Potency [7] was 1.18 µM (active) and 578 nM (active). For the same compound, the Potency [8] was 1.05 µM (active) and 515 nM (active), the activity [15] was -0.0774% and the activity change, negative = inhibition [16] was 0.454%.

For `Cc1cn([C@@H]2O[C@H](CO)[C@@H](O)[C@H]2F)c(=O)[nH]c1=O`, the outcome [10] was “inactive”, the Potency [11] was “inactive” and the outcome [12] was “inactive”. For the same compound, the outcome [13] was “inactive”, the outcome [14] was “inactive” and the Potency [4] was “inactive”. The Potency [6] was “inactive”, the Potency [7] was “inactive” and the Potency [8] was “inactive”.

For `N#Cc1c(C2CCNCC2)cc(-c2c(O)cccc2OCC2CC2)nc1N`, the Potency [1] was 8.29 µM (active), the Potency [2] was “inactive” and the outcome [3] was “inactive”. The Potency [4] was 0.674 µM (active), the Potency [6] was 8.49 µM (active) and the Potency [7] was 11.8 µM (active). For the same compound, the Potency [8] was 9.34 µM (active), the activity [15] was -9.7% and the activity change, negative = inhibition [16] was 0.393%.

In the case of `CCOc1cc2c(c(F)c1OCC)C(=N)N(CC(=O)c1cc(N3CCOCC3)c(OC)c(C(C)(C)C)c1)C2`, the Potency [1] is reported as 14.7 µM (active), the Potency [2] is reported as “inactive” and the outcome [3] is reported as “inactive”. The Potency [4] was 5.35 µM (active), the Potency [6] was 6.01 µM (active) and the Potency [7] was 23 µM (active). The Potency [8] was 16.3 µM (active).

For `COC(=O)C1C2CC3c4[nH]c5cc(OC)ccc5c4CCN3CC2CC(OC(=O)c2cc(OC)c(OC)c(OC)c2)C1OC` (configuration not stated), the Potency [1] was “inactive”, the Potency [2] was “inactive” and the outcome [3] was “inactive”.

With `C=CC(=O)Nc1ccc2ncnc(Nc3ccc(OCc4cccc(F)c4)c(Cl)c3)c2c1` the Potency [1] was 10.4 µM (active), the Potency [2] was “inactive” and the outcome [3] was “inactive”. For the same compound, the Potency [4] was “inactive”, the Potency [6] was 3.38 µM (active) and the Potency [7] was 7.28 µM (active) and 5.9 µM (active). The Potency [8] was 8.17 µM (active) and 4.68 µM (active).

With `C[C@H](O)[C@@H]1C(=O)N2C(C(=O)O)=C(S[C@@H]3CN[C@H](CNS(N)(=O)=O)C3)[C@@H](C)[C@@H]12` the Potency [1] was “inactive”, the Potency [2] was “inactive” and the outcome [3] was “inactive”. For the same compound, the Potency [4] was “inactive”, the Potency [7] was “inactive” and the Potency [8] was “inactive”.

In the case of `COc1cc2ncnc(Nc3cccc(Br)c3)c2cc1OC`, the Potency [1] is reported as 10.4 µM (active), the Potency [2] is reported as “inactive” and the outcome [3] is reported as “inactive”.

In the case of `Cc1ncc(-c2ccnc(Nc3ccc(S(C)(=O)=O)cc3)n2)n1C(C)C`, the Potency [1] is reported as 1.17 µM (active), the Potency [2] is reported as “inactive” and the outcome [3] is reported as “inactive”. For the same compound, the Potency [4] was “inactive”, the Potency [6] was 3.79 µM (active) and the Potency [7] was 1.45 µM (active) and 742 nM (active). The Potency [8] was 916 nM (active) and 525 nM (active).

In the case of `Cc1ccc(-n2[nH]c(C)c(N=Nc3cccc(-c4cccc(C(=O)O)c4)c3O)c2=O)cc1C`, the outcome [10] is reported as “inactive”, the Potency [1] is reported as “inactive” and the Potency [11] is reported as 12.6 µM (active). For the same compound, the outcome [13] was “inactive”, the Potency [4] was 4.9 µM (active) and 7.56 µM (active) and the Potency [6] was “inactive”.

With `COc1ccc(Nc2nccc(NCCO)n2)cc1` the Potency [1] was “inactive”, the Potency [2] was “inactive” and the outcome [3] was “inactive”.

With `CN(C)CCN1C(=O)c2cccc3cc(N)cc(c23)C1=O` the Potency [1] was 10.4 µM (active), the Potency [9] was “inactive” and the outcome [3] was “inactive”. The Potency [7] was 5.25 µM (active) and the Potency [8] was 4.17 µM (active).

In the case of `Oc1cc(-c2nc(-c3ccccc3)[nH]c2-c2ccncc2)ccc1Cl`, the Potency [1] is reported as 16.5 µM (active), the Potency [2] is reported as “inactive” and the outcome [3] is reported as “inactive”. For the same compound, the Potency [4] was 0.756 µM (active), the Potency [6] was 1.69 µM (active) and the Potency [7] was 11.8 µM (active) and 18.3 µM (active). The Potency [8] was 13.2 µM (active) and 16.4 µM (active).

With `COc1ccc(C[C@@H](C)[C@@H](C)Cc2ccc(OC)c(OC)c2)cc1OC` the Potency [1] was “inactive”, the Potency [2] was “inactive” and the outcome [3] was “inactive”. For the same compound, the Potency [6] was 3.01 µM (active).
